The source made the active and inactive calls. Rule for the calls: active = hit-call score of the fitted dose curve at least 0.9, where 1 is the maximum; inactive = score below 0.9.
Legend:
Conditions in all cases: mRNA level, 48 h; actives raise or lower the signal
[1] = read-out: Cytochrome P450 (CYP24A1), CYP24A1 (gene 1591); test: LTEA_HepaRG_CYP24A1: Life Technologies and Expression Analysis (LTEA) Assay for Cytochrome P450 (CYP24A1) using HepaRG (AID 2283478)
How it was run: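 Differentiated HepaRG cells, pre-cultured 48 h, were exposed in duplicate for 48 h in serum-free induction medium to 8 half-log concentrations (top 100 uM, 0.5% DMSO). CYP24A1 mRNA was quantified by TaqMan qRT-PCR, normalized to ACTB/GAPDH/POLR2A, fitted bidirectionally versus DMSO.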

[2] = read-out: cysteine-aspartic acid protease (CASP8), CASP8 (gene 841); test: LTEA_HepaRG_CASP8: Life Technologies and Expression Analysis (LTEA) Assay for cysteine-aspartic acid protease (CASP8) using HepaRG (AID 2283480)
How it was run: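 Concentration-response in duplicate up to 100 uM (half-log steps, 0.5% DMSO) on differentiated HepaRG cultures for 48 h. Expression change of CASP8 mRNA is determined by TaqMan qRT-PCR with housekeeping-gene normalization.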

[3] = read-out: Cytochrome P450 (CYP2B6), CYP2B6 (gene 1555); test: LTEA_HepaRG_CYP2B6: Life Technologies and Expression Analysis (LTEA) Assay for Cytochrome P450 (CYP2B6) using HepaRG (AID 2283481)
How it was run: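 Differentiated HepaRG cells, serum-free induction medium, exposed 48 h in duplicate to 8-point half-log concentrations from 100 uM in 0.5% DMSO. CYP2B6 mRNA by qRT-PCR, normalized to ACTB, GAPDH, POLR2A; bidirectional fit versus DMSO.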

[4] = read-out: Cytochrome P450 2C19 (Homo sapiens) (UniProt P33261); test: LTEA_HepaRG_CYP2C19: Life Technologies and Expression Analysis (LTEA) Assay for CYP2C19 using HepaRG (AID 2283482)
How it was run: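 Differentiated human HepaRG cells were exposed for 48 h in serum-free induction medium to 8 concentrations (top 100 uM, half-log steps, 0.5% DMSO). CYP2C19 mRNA was measured by qRT-PCR, normalized to ACTB/GAPDH/POLR2A, and fitted bidirectionally against DMSO.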

CYP2C8 (gene 1558) = test: LTEA_HepaRG_CYP2C8: Life Technologies and Expression Analysis (LTEA) Assay for CYP2C8 using HepaRG (AID 2283483)
How it was run: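 This is a transcriptional endpoint in HepaRG cultures: 48 h exposure, highest concentration 100 uM. CYP2C8 mRNA is quantified by TaqMan qRT-PCR.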

CYP2C9 (gene 1559) = test: LTEA_HepaRG_CYP2C9: Life Technologies and Expression Analysis (LTEA) Assay for CYP2C9 using HepaRG (AID 2283484)
How it was run: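 Eight-point concentration-response (highest 100 uM, half-log dilutions) in HepaRG cells for 48 h; CYP2C9 expression by qRT-PCR normalized to ACTB, GAPDH, POLR2A. Bidirectional fit, DMSO baseline.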

CYP2E1 (gene 1571) = test: LTEA_HepaRG_CYP2E1: Life Technologies and Expression Analysis (LTEA) Assay for CYP2E1 using HepaRG (AID 2283485)
How it was run: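 CYP2E1 transcript measured by Fluidigm qRT-PCR against three housekeeping genes in human HepaRG cells treated 48 h (top 100 uM, half-log steps, 0.5% DMSO vehicle). Gain or loss fitted relative to DMSO baseline.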

[5] = read-out: Cytochrome P450 3A4 (Homo sapiens) (UniProt P08684); test: LTEA_HepaRG_CYP3A4: Life Technologies and Expression Analysis (LTEA) Assay for CYP3A4 using HepaRG (AID 2283487)
How it was run: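 In a human hepatic line (HepaRG), duplicate wells were treated 48 h with up to 100 uM chemical in half-log dilutions. Endpoint: CYP3A4 mRNA induction or loss relative to 0.5% DMSO vehicle, by qRT-PCR.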

[6] = read-out: DNA damage-inducible transcript 3 (DDIT3), DDIT3 (gene 1649); test: LTEA_HepaRG_DDIT3: Life Technologies and Expression Analysis (LTEA) Assay for DNA damage-inducible transcript 3 (DDIT3) using HepaRG (AID 2283488)
How it was run: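 DDIT3 transcript was quantified by qRT-PCR with ACTB/GAPDH/POLR2A normalization after 48 h chemical treatment of differentiated HepaRG cells in 0.5% DMSO. Dosing was eight-point, half-log, top 100 uM, duplicate wells. Curves fitted bidirectionally versus DMSO.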

[7] = read-out: Pro-epidermal growth factor (Homo sapiens) (UniProt P01133); test: LTEA_HepaRG_EGF: Life Technologies and Expression Analysis (LTEA) Assay for Epidermal growth factor (EGF) using HepaRG (AID 2283489)
How it was run: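 Differentiated human HepaRG cells, plated 48 h then switched to serum-free induction medium, were exposed for 48 h to test chemicals (8-point half-log series, top 100 uM, 0.5% DMSO). EGF mRNA was quantified by qRT-PCR, normalized to ACTB, GAPDH, POLR2A.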

[8] = read-out: Ezrin (EZR), EZR (gene 7430); test: LTEA_HepaRG_EZR: Life Technologies and Expression Analysis (LTEA) Assay for Ezrin (EZR) using HepaRG (AID 2283491)
How it was run: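 Gain or loss of EZR mRNA is scored relative to 0.5% DMSO in human HepaRG cultures treated 48 h with test chemicals in duplicate, eight half-log concentrations from 100 uM.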

[9] = read-out: Cytochrome P450 3A7 (Homo sapiens) (UniProt P24462); test: LTEA_HepaRG_CYP3A7: Life Technologies and Expression Analysis (LTEA) Assay for CYP3A7 using HepaRG (AID 2283492)
How it was run: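 HepaRG cells plated 48 h, then dosed in serum-free induction medium for 48 h at 8 concentrations (top 100 uM, half-log steps, 0.5% DMSO). CYP3A7 mRNA by qRT-PCR, normalised to ACTB/GAPDH/POLR2A; bidirectional fit versus DMSO.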

CYP3A5 (gene 1577) = test: LTEA_HepaRG_CYP3A5: Life Technologies and Expression Analysis (LTEA) Assay for CYP3A5 using HepaRG (AID 2283493)
How it was run: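 mRNA levels were quantified by qRT-PCR on Fluidigm arrays and normalized to three housekeeping genes. Differentiated HepaRG cells received 48 h exposure (top 100 uM, half-log steps, 0.5% DMSO vehicle, duplicate); bidirectional fitting versus DMSO.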

[10] = read-out: Cytochrome P450 4A22 (Homo sapiens) (UniProt Q5TCH4); test: LTEA_HepaRG_CYP4A22: Life Technologies and Expression Analysis (LTEA) Assay for Cytochrome P450 4A22 (CYP4A22) using HepaRG (AID 2283495)
How it was run: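 qRT-PCR of CYP4A22 mRNA (Fluidigm TaqMan, normalized to three housekeeping genes) after 48 h chemical exposure of HepaRG cells; 8-point half-log series, top 100 uM, 0.5% DMSO vehicle. Bidirectional curve fitting vs DMSO baseline.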

[11] = read-out: Cytochrome P450 7A1 (Homo sapiens) (UniProt P22680); test: LTEA_HepaRG_CYP7A1: Life Technologies and Expression Analysis (LTEA) Assay for Cytochrome P450 7A1 (CYP7A1) using HepaRG (AID 2283496)
How it was run: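 HepaRG, 48 h exposure, 8-pt half-log series from 100 uM, 0.5% DMSO vehicle, duplicates. Readout: TaqMan qRT-PCR mRNA vs three housekeeping genes; bidirectional curve fit against DMSO baseline.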

[12] = read-out: Glutathione S-Transferase (GSTA2), GSTA2 (gene 2939); test: LTEA_HepaRG_GSTA2: Life Technologies and Expression Analysis (LTEA) Assay for Glutathione S-Transferase (GSTA2) using HepaRG (AID 2283497)
How it was run: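 Oxidative-stress marker GSTA2 is quantified by TaqMan qRT-PCR in HepaRG cultures treated 48 h across an eight-point range to 100 uM. Expression is normalized to endogenous controls and compared with 0.5% DMSO vehicle.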

[13] = read-out: Early growth response protein 1 (EGR1) transcription factor, EGR1 (gene 1958); test: LTEA_HepaRG_EGR1: Life Technologies and Expression Analysis (LTEA) Assay for Early growth response protein 1 (EGR1) transcription factor using HepaRG (AID 2283490)
How it was run: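 EGR1 expression change in human HepaRG after 48 h chemical exposure, assessed by housekeeping-normalized qRT-PCR; concentration-response up to 100 uM, fitted in both directions against DMSO controls.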

[14] = read-out: Fatty Acid-Binding Protein 1 (FABP1), FABP1 (gene 2168); test: LTEA_HepaRG_FABP1: Life Technologies and Expression Analysis (LTEA) Assay for Fatty Acid-Binding Protein 1 (FABP1) using HepaRG (AID 2283494)
How it was run: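 Values reflect bidirectional concentration-response fitting of FABP1 mRNA change against 0.5% DMSO controls. Human HepaRG cultures received eight half-log doses (top 100 uM) for 48 h; expression quantified by TaqMan qRT-PCR with housekeeping-gene normalization.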

CYP4A11 (gene 1579) = test: LTEA_HepaRG_CYP4A11: Life Technologies and Expression Analysis (LTEA) Assay for CYP4A11 using HepaRG (AID 2283486)
How it was run: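 Differentiated HepaRG cells, serum-free induction medium, exposed 48 h in duplicate to 8-point half-log series from 100 uM in 0.5% DMSO. CYP4A11 mRNA measured by qRT-PCR, normalized to ACTB, GAPDH, POLR2A; bidirectional fit versus DMSO.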

Measured: AC50

Chain of Cytochrome P450 3A7 (Homo sapiens) (P24462 whole entry, looked up): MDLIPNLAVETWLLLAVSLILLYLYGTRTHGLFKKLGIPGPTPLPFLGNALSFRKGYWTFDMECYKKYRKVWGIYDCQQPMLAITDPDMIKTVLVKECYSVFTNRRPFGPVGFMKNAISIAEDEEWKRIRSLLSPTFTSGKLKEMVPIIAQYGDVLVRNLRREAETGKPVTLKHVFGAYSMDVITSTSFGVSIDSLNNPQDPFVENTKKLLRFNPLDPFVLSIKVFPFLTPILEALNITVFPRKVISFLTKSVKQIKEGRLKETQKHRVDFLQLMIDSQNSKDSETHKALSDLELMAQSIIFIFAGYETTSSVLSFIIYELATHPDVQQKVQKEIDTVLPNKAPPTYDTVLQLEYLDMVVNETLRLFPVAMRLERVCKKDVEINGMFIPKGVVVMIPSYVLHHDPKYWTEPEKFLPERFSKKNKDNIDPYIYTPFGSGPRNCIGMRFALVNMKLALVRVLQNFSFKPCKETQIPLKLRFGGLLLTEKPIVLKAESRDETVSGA
Chain of Cytochrome P450 3A4 (Homo sapiens) (P08684 whole entry, looked up): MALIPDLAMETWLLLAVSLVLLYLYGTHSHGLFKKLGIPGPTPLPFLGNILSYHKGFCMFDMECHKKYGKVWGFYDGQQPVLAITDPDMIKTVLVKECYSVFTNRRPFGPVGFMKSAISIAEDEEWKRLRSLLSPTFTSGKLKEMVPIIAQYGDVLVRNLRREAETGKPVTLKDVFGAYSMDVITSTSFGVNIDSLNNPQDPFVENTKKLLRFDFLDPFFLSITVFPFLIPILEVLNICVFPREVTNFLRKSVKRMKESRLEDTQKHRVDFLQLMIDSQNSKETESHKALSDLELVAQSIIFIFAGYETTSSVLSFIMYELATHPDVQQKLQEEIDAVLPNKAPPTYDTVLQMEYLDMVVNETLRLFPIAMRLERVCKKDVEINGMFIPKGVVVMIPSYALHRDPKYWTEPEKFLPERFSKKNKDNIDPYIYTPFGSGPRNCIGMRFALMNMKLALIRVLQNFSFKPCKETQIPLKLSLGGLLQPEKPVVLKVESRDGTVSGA
Chain of Cytochrome P450 2C19 (Homo sapiens) (P33261 whole entry, looked up): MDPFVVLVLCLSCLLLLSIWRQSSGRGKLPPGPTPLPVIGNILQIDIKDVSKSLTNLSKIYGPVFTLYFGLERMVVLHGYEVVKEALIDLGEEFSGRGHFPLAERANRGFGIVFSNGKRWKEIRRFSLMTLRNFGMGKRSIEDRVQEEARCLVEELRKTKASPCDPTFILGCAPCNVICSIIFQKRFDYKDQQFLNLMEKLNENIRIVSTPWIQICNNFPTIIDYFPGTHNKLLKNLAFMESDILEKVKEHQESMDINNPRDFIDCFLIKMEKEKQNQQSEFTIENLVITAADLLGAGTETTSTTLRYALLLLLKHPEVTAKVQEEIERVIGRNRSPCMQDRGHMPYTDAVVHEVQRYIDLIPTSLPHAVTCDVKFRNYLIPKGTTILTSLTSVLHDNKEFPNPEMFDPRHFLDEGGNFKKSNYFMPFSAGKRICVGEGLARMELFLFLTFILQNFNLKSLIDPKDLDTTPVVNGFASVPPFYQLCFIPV

NC(=O)N1C(=O)C(C(=O)c2cc(Cl)cs2)c2cc(F)c(Cl)cc21 (stereo not drawn)
active: [2] 19.2 µM | [3] 16.3 µM | [4] 22.4 µM | CYP2C8 (gene 1558) 50 µM | CYP2C9 (gene 1559) 22.4 µM | CYP2E1 (gene 1571) 13.2 µM | [5] 24.6 µM | [6] 22.9 µM | [7] 50 µM | [9] 24.8 µM | CYP3A5 (gene 1577) 13 µM | [10] 24.1 µM | [11] 16.6 µM | [12] 19.5 µM
inactive: [1] | [8]

COC(=O)CCCCC(=O)OC
not listed: [4] | CYP4A11 (gene 1579)
inactive: all other assays above

CCCCCCCCCCCCN1CCCC1=O
not listed: [4] | [13]
inactive: all other assays above

CCCCC(CC)COC(=O)CCCCC(=O)OCc1ccccc1 (stereo not drawn)
not listed: [4] | [13] | CYP4A11 (gene 1579)
inactive: all other assays above

Cc1cc(C)c(O)c(C)c1
active: [3] 3.65 µM | CYP2C8 (gene 1558) 5.03 µM | CYP2C9 (gene 1559) 6.31 µM | CYP2E1 (gene 1571) 13.4 µM | [5] 13.7 µM | [9] 7.49 µM
not listed: [4] | [13] | CYP4A11 (gene 1579)
inactive: all other assays above

CCCCCCCCCCCCc1ccccc1S(=O)(=O)O
active: [3] 84.5 µM | CYP2C8 (gene 1558) 82.3 µM | CYP2C9 (gene 1559) 83.3 µM | CYP2E1 (gene 1571) 78.3 µM | [5] 89.6 µM | [6] 62.1 µM | [7] 50 µM | [9] 88 µM | [14] 66.4 µM | [10] 79.6 µM | [11] 93.7 µM | [12] 80.3 µM
inactive: [1] | [2] | [8] | CYP3A5 (gene 1577)

CC1=C(/C=C/C(C)=C/C=C/C(C)=C/C(=O)O)C(C)(C)CCC1
inactive: [2] | CYP2C8 (gene 1558) | CYP2C9 (gene 1559) | [6] | [13] | CYP3A5 (gene 1577)
active: [1] 12.8 µM | [3] 6.58 µM | CYP2E1 (gene 1571) 20.8 µM | [7] 28 µM | [8] 0.495 µM | [14] 13.6 µM | [10] 10.2 µM | [11] 29.6 µM | [12] 5.61 µM
